{
  "source": "ChEMBL document CHEMBL3988442",
  "about": "“University of Dundee, Small-Polar-MMV Screening Library” (2021)",
  "note": "Among all 48,000 compounds or so, about 13,000 (27%) showed an effect of 50% or more. This is one part of the list.",
  "data": [
    {"test_system": "Wolbachia pipientis", "assay": "Anti-Wolbachia Cell-Based Screen", "type": "functional", "design": "scale not given: in the data most compounds retested in dose-response had high values", "conditions": "5 µM", "units": {"Percent Effect": "%"}, "values": [
      {"smiles": "Cc1cc(C)cc(CCC(=O)N2CCN(c3cc(C)nc(N)n3)CC2)c1", "Percent Effect": -5.077},
      {"smiles": "CCc1ccc(C(=O)N2CCCC(c3noc(CC)n3)C2)o1", "note": "(stereo not given)", "Percent Effect": 3.526},
      {"smiles": "O=C(Cn1ccnc1)N1C[C@@H]2CC[C@H](Oc3ccccc3F)[C@@H]2C1", "Percent Effect": 91.22},
      {"smiles": "c1cnc(N2CCOCC3(CCN(c4cnccn4)CC3)C2)nc1", "Percent Effect": -29.45},
      {"smiles": "COc1cccc(-c2cc(C3CCCNC3)ccn2)c1", "note": "(stereo not given)", "Percent Effect": 179.8},
      {"smiles": "Cc1ccc(-c2nnc(CN3CC(n4cc(C)cn4)C3)o2)cc1", "Percent Effect": 13.03},
      {"smiles": "CN1C(=O)CC2(CCN(S(=O)(=O)N(C)C)CC2)c2ccccc21", "Percent Effect": -6.476},
      {"smiles": "COCCNC(=O)C1CN(C(N)=O)Cc2ccnn2C1", "note": "(stereo not given)", "Percent Effect": 100.3},
      {"smiles": "Cc1ncnc2c1CCN(C(=O)c1cnccn1)CC2", "Percent Effect": 1.422},
      {"smiles": "CCOc1ccccc1-c1cc2c(cc1C(N)=O)OCO2", "Percent Effect": -7.69},
      {"smiles": "CC[C@H]1COCCN1C(=O)c1cnc(-c2ccccc2)nc1C", "Percent Effect": -84.76},
      {"smiles": "CC(C)Cc1nc(CN2CCC(N3CCN(C)C3=O)CC2)no1", "Percent Effect": -0.1019},
      {"smiles": "COCC(=O)N1C[C@@H](c2cc(O)nc(C)n2)[C@H](c2ccccc2F)C1", "Percent Effect": 108.7},
      {"smiles": "CC(C)CN1CC2(CCN(C(=O)C3CSC(C)(C)C(=O)N3)CC2)CC1=O", "note": "(stereo not given)", "Percent Effect": -2.858},
      {"smiles": "Cc1oncc1C(=O)N1CCC2(CCN(Cc3cccc(F)c3)C2=O)C1", "note": "(stereo not given)", "Percent Effect": 82.89},
      {"smiles": "CC(C)c1ncc(C(=O)N(C)c2ccc(Br)cn2)s1", "Percent Effect": 0.7212},
      {"smiles": "CNC(=O)c1cccc(CN2CCC(N(C)Cc3noc(C)n3)C2)c1", "note": "(stereo not given)", "Percent Effect": 9.379},
      {"smiles": "CC(C)n1cnc2c1C(C(=O)NCCO)N(Cc1ccccc1)CC2.O=C(O)C(F)(F)F", "note": "(stereo not given)", "Percent Effect": 2.168},
      {"smiles": "CN(C)C1CCC2(CCN(Cc3cccnc3)CC2)c2ccccc21.O=C(O)C(F)(F)F.O=C(O)C(F)(F)F.O=C(O)C(F)(F)F", "note": "(stereo not given)", "Percent Effect": 103.9},
      {"smiles": "Cc1cc(C(=O)N2CCCC(n3nc(C)cc3C)C2)on1", "note": "(stereo not given)", "Percent Effect": 6.311},
      {"smiles": "CCN1CCN(S(=O)(=O)N2CCC(OC)CC2)[C@H]2CS(=O)(=O)C[C@H]21", "Percent Effect": -12.77},
      {"smiles": "CC(NC1(CNC(=O)NC2CC2)CCOCC1)c1ccccc1", "note": "(stereo not given)", "Percent Effect": 5.387},
      {"smiles": "O=C1C(NCc2cccc(O)c2)CCN1Cc1ccccc1", "note": "(stereo not given)", "Percent Effect": 0.7589},
      {"smiles": "Cc1cnn(CC2CCCN2C(=O)c2ccc(C(N)=O)cn2)c1", "note": "(stereo not given)", "Percent Effect": -6.228},
      {"smiles": "COc1ccc2c(c1)CC(C(=O)N(C)CCCc1cnn(C)c1)CO2", "note": "(stereo not given)", "Percent Effect": -3.689},
      {"smiles": "Cc1ccc(-c2ccnc(N3CCC4(CC3)CNC(=O)O4)n2)c(C)n1", "Percent Effect": 5.789},
      {"smiles": "COC[C@@]12CCO[C@@H]1CCN(C(=O)C1CCSCC1)C2", "Percent Effect": -9.781},
      {"smiles": "O=C(O)C(F)(F)F.O=C(c1ccsc1)N1CCO[C@@H]2CN(Cc3ccco3)CC[C@@H]2C1", "Percent Effect": 99.14},
      {"smiles": "CCOCCN1CCN(C(C)C(=O)Nc2ccnn2C(C)C)CC1", "note": "(stereo not given)", "Percent Effect": -7.106},
      {"smiles": "CCOc1ncccc1C(=O)N1CCCC1c1c(C)nn(C)c1Cl", "note": "(stereo not given)", "Percent Effect": 122.7},
      {"smiles": "COCCc1ncc(CN2CCC3(CCCN(CC4CC4)C3)C2)cn1", "note": "(stereo not given)", "Percent Effect": 106.1},
      {"smiles": "CCOc1ccc(CN2C(=O)CC(C)(C)C2=O)nc1", "Percent Effect": -21.77},
      {"smiles": "CCN(CC1CCOC1)C(=O)c1cc(OC)c2c(c1)OCCO2", "note": "(stereo not given)", "Percent Effect": -3.228},
      {"smiles": "CC(=O)NCCc1ccc(S(=O)(=O)N(C)C(C)C(C)(C)C)s1", "note": "(stereo not given)", "Percent Effect": -15.89},
      {"smiles": "CNS(=O)(=O)c1cccc(CNC(=O)c2c(C)oc(C)c2C)c1", "Percent Effect": 20.61},
      {"smiles": "Cc1noc(C)c1CN1CC[C@H](OCC2CC2)[C@@H](Cc2ccccc2)C1", "Percent Effect": -6.774},
      {"smiles": "O=S(=O)(NCc1cccnc1OC1CCCC1)N1CCCCC1", "Percent Effect": 6.628},
      {"smiles": "Cc1cc(F)c(S(=O)(=O)N(C)CCn2cccn2)cc1F", "Percent Effect": -6.407},
      {"smiles": "CCC(CC)n1nc(C)cc1NC(=O)C1CCOC1", "note": "(stereo not given)", "Percent Effect": 10.26},
      {"smiles": "COCC1CN(C(=O)N2CCCC2)Cc2cnn(CC3CCCC3)c21", "note": "(stereo not given)", "Percent Effect": 9.026},
      {"smiles": "Cc1cnn(CC2CCCN2C(=O)c2cccc(S(C)(=O)=O)c2)c1", "note": "(stereo not given)", "Percent Effect": 115.2},
      {"smiles": "Cc1noc(C)c1CN1CCC(NC(=O)OC(C)(C)C)CC1", "Percent Effect": -1.462},
      {"smiles": "COCCn1ccnc1CN1CCc2[nH]cnc2C1c1cccc(O)c1", "note": "(stereo not given)", "Percent Effect": 85.01},
      {"smiles": "CC(=O)NC1(C(=O)N(C)Cc2c(C)noc2C)CCCCC1", "Percent Effect": -7.535},
      {"smiles": "CN1CCN(Cc2ccccc2CNC(=O)c2cc(Cl)ccc2F)CC1", "Percent Effect": -3.272},
      {"smiles": "COc1ccccc1-c1nc(C(=O)N2CCOCC2)n2ccncc12", "Percent Effect": 98.47},
      {"smiles": "CC1CN(C)CCN1C(=O)c1cnc2c(cnn2C2CCCC2)c1", "note": "(stereo not given)", "Percent Effect": 101.7},
      {"smiles": "Cc1ccc2c(c1)SCC(=O)N2Cc1noc(C2CC2)n1", "Percent Effect": 92.98},
      {"smiles": "O=C(O)C(F)(F)F.O=C(c1ccccn1)N1CCC2(CC1)C(=O)Nc1ccccc12", "Percent Effect": -9.696},
      {"smiles": "CC(c1ccco1)N(C(=O)c1cc2c([nH]c1=O)CCCC2=O)C1CC1", "note": "(stereo not given)", "Percent Effect": -5.594},
      {"smiles": "Cl.c1cnc(N2CCCC(NCc3cccc4c3OCCO4)C2)nc1", "note": "(stereo not given)", "Percent Effect": 11.77},
      {"smiles": "O=C(c1cc(COc2ccc3c(c2)OCO3)[nH]n1)N1CCCC1", "Percent Effect": -5.101},
      {"smiles": "CN1CCCN(C[C@@H]2CN(C(=O)CCC3CCCC3)C[C@@H]2CO)CC1", "Percent Effect": 0.9084},
      {"smiles": "CC(C)(CN)NS(=O)(=O)c1cccc(F)c1F.Cl", "Percent Effect": -6.445},
      {"smiles": "O=c1n(CC2CCCO2)nc(CC2CCNCC2)n1-c1ccccc1", "note": "(stereo not given)", "Percent Effect": -2.06}
    ]}
  ]
}
